# According to PubChem BioAssay (EPA / NIEHS):
# Values joined by “and” are separate entries in the source; they are usually repeats but may differ in a detail not shown here. Equal entries are not always repeated. Inconclusive results are not listed. The source holds several records for some structures; these can differ, active in one and inactive in another. Active and inactive are the calls of the source. The calls were made as follows, unless noted: active = hit-call score of the fitted dose curve at least 0.9, where 1 is the maximum; inactive = score below 0.9.
# How the values were obtained:
# [1] = read-out: succinate dehydrogenase complex iron sulfur subunit B (SDHB), SDHB (gene 6390); test: LTEA_HepaRG_SDHB: Life Technologies and Expression Analysis (LTEA) Assay for succinate dehydrogenase complex iron sulfur subunit B (SDHB) using HepaRG (AID 2283528); details: mRNA level, 48 h; actives raise or lower the signal
# Outline: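 SDHB transcript level read by TaqMan qRT-PCR, housekeeping-normalised (ACTB, GAPDH, POLR2A), after 48 h chemical treatment of plated HepaRG cells; eight concentrations top 100 uM, half-log steps, 0.5% DMSO, duplicates; fitted both directions against DMSO.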
# [2] = read-out: Signal transducer and activator of transcription 3 (Homo sapiens) (UniProt P40763); test: LTEA_HepaRG_STAT3: Life Technologies and Expression Analysis (LTEA) Assay for Signal transducer and activator of transcription (STAT3) using HepaRG (AID 2283529); details: mRNA level, 48 h; actives raise or lower the signal
# Outline: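 Differentiated HepaRG cells, serum-free induction medium, dosed 48 h in duplicate, 8 half-log concentrations from 100 uM in 0.5% DMSO. STAT3 mRNA by qRT-PCR, normalised to ACTB, GAPDH, POLR2A; bidirectional fit versus DMSO.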
# [3] = read-out: solute carrier (SLCO1B1), SLCO1B1 (gene 10599); test: LTEA_HepaRG_SLCO1B1: Life Technologies and Expression Analysis (LTEA) Assay for solute carrier (SLCO1B1) using HepaRG (AID 2283530); details: mRNA level, 48 h; actives raise or lower the signal
# Outline: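 SLCO1B1 transcript levels were quantified by TaqMan qRT-PCR using three housekeeping genes for normalization. This followed 48 h chemical exposure (100 uM top, half-log, 8 points, 0.5% DMSO) of HepaRG liver cells, with gain or loss fitted relative to DMSO.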
# [4] = read-out: sulfotransferase 2A1 (SULT2A1), SULT2A1 (gene 6822); test: LTEA_HepaRG_SULT2A1: Life Technologies and Expression Analysis (LTEA) Assay for sulfotransferase 2A1 (SULT2A1) using HepaRG (AID 2283531); details: mRNA level, 48 h; actives raise or lower the signal
# Outline: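 Expression change of SULT2A1, by qRT-PCR with three housekeeping-gene normalization, was scored bidirectionally versus DMSO. Cells: differentiated HepaRG, dosed in duplicate for 48 h across 8 points, highest 100 µM, half-log dilution, 0.5% DMSO.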
# [5] = read-out: Transforming Growth Factor (TGFA), TGFA (gene 7039); test: LTEA_HepaRG_TGFA: Life Technologies and Expression Analysis (LTEA) Assay for Transforming Growth Factor (TGFA) using HepaRG (AID 2283532); details: mRNA level, 48 h; actives raise or lower the signal
# Outline: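 Differentiated HepaRG cells exposed 48 hours in serum-free induction medium, 0.5% DMSO vehicle, 8-point half-log series from 100 uM, in duplicate. TGFA mRNA by TaqMan qRT-PCR, normalised to ACTB, GAPDH, POLR2A; bidirectional fit versus DMSO.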
# [6] = read-out: TIMP1, TIMP1 (gene 7076); test: LTEA_HepaRG_TIMP1: Life Technologies and Expression Analysis (LTEA) Assay for TIMP1 using HepaRG (AID 2283534); details: mRNA level, 48 h; actives raise or lower the signal
# Outline: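 Bidirectional change in TIMP1 transcript versus 0.5% DMSO, measured by TaqMan qRT-PCR with three housekeeping genes for normalization. HepaRG human liver cells dosed 48 h in duplicate, top concentration 100 uM with half-log dilutions.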
# [7] = read-out: Tumor necrosis factor receptor 1 (TNFRSF1A), TNFRSF1A (gene 7132); test: LTEA_HepaRG_TNFRSF1A: Life Technologies and Expression Analysis (LTEA) Assay for Tumor necrosis factor receptor 1 (TNFRSF1A) using HepaRG (AID 2283535); details: mRNA level, 48 h; actives raise or lower the signal
# Outline: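 mRNA measured by qRT-PCR (TaqMan, Fluidigm arrays) against ACTB/GAPDH/POLR2A housekeepers after 48 h chemical exposure of HepaRG cells. Top concentration 100 uM, half-log 8-point series, duplicates; vehicle 0.5% DMSO, both fit directions.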
# [8] = read-out: Thyroid Hormone Responsive (THRSP), THRSP (gene 7069); test: LTEA_HepaRG_THRSP: Life Technologies and Expression Analysis (LTEA) Assay for Thyroid Hormone Responsive (THRSP) using HepaRG (AID 2283536); details: mRNA level, 48 h; actives raise or lower the signal
# Outline: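 Differentiated HepaRG cells treated 48 h in serum-free induction medium with 8 half-log concentrations up to 100 uM (0.5% DMSO), duplicates. THRSP mRNA by TaqMan qRT-PCR normalised to ACTB, GAPDH, POLR2A; bidirectional fit versus DMSO.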
# [9] = read-out: Cellular tumor antigen p53 (Homo sapiens) (UniProt P04637); test: LTEA_HepaRG_TP53: Life Technologies and Expression Analysis (LTEA) Assay for Tumor Protein P53 (TP53) using HepaRG (AID 2283537); details: mRNA level, 48 h; actives raise or lower the signal
# Outline: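 TP53 transcript measured by qRT-PCR, normalized to three housekeeping genes, after 48 h treatment of human HepaRG cultures with chemicals from 100 uM downward in half-log steps (0.5% DMSO vehicle, serum-free induction medium). Up- or down-regulation fitted against DMSO.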
# [10] = read-out: UDP glucuronosyltransferase (UGT1A1), UGT1A1 (gene 54658); test: LTEA_HepaRG_UGT1A1: Life Technologies and Expression Analysis (LTEA) Assay for UDP glucuronosyltransferase (UGT1A1) using HepaRG (AID 2283538); details: mRNA level, 48 h; actives raise or lower the signal
# Outline: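 HepaRG cells, 0.5% DMSO vehicle, 48 h exposure in serum-free induction medium to 8-point half-log series topping at 100 uM, in duplicate. UGT1A1 mRNA by Fluidigm qRT-PCR, normalized to ACTB/GAPDH/POLR2A; bidirectional fit versus DMSO.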
# [11] = read-out: X-box binding protein 1 (XBP1), XBP1 (gene 7494); test: LTEA_HepaRG_XBP1: Life Technologies and Expression Analysis (LTEA) Assay for X-box binding protein 1 (XBP1) using HepaRG (AID 2283540); details: mRNA level, 48 h; actives raise or lower the signal
# Outline: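 XBP1 transcript by qRT-PCR (housekeeping-normalized: ACTB, GAPDH, POLR2A) after 48 h chemical treatment of HepaRG cells, 8-point half-log series topping at 100 uM, vehicle 0.5% DMSO. Gain and loss of signal fitted relative to DMSO.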
# [12] = LTEA_HepaRG_LDH_cytotoxicity: Cytotoxicity Assessment in the Life Technologies and Expression Analysis (LTEA) Assay (AID 2283563; active = hit-call score of the fitted dose curve at least 0.9, where 1 is the maximum;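 as to AC50: LDH activity released into spent culture medium as a marker of cell death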)
# Outline: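 LDH release into culture medium read after 48 h chemical treatment of HepaRG cells. Duplicate wells, eight-point half-log series topping at 100 uM, 0.5% DMSO vehicle and baseline.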
# [13] = ATG_XTT_Cytotoxicity: Cytotoxicity Assessment in the Attagene TRANS-FACTORIAL HepG2 Assay (AID 2283584; active = hit-call score of the fitted dose curve at least 0.9, where 1 is the maximum)
# Outline: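 Viability endpoint from XTT after 24 h chemical exposure of reporter-transfected human HepG2 liver cells; signal loss fitted relative to DMSO negative control.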
# [14] = molecular target: Cellular tumor antigen p53 (Homo sapiens) (UniProt P04637); test: TOX21_p53_BLA_p2_ratio: Tox21 HCT-116 p53 Agonism Beta-lactamase Assay, Ratio, Phase 2 (AID 2283592; active = hit-call score of the fitted dose curve at least 0.9, where 1 is the maximum)
# Cellular tumor antigen p53 (Homo sapiens), sequence (P04637 whole entry, looked up): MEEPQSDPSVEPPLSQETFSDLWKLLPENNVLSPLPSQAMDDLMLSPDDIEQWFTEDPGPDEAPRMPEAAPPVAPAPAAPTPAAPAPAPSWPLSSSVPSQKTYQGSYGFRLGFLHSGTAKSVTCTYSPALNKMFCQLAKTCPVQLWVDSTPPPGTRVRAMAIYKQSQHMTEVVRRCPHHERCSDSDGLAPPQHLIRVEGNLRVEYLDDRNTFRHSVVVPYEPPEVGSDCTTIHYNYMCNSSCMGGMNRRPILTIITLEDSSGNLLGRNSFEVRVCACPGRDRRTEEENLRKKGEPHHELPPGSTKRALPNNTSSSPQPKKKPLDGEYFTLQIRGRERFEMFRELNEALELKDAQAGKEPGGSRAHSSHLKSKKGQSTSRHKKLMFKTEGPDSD
# Outline: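 Gain-of-signal p53 agonism was scored from the beta-lactamase FRET ratio (460/530 nm, 405 nm excitation) in HCT116 cells treated 16 h at 37C, 5% CO2, with DMSO serving as negative control and baseline.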
# [15] = molecular target: Cellular tumor antigen p53 (Homo sapiens) (UniProt P04637); test: TOX21_p53_BLA_p3_ratio: Tox21 HCT-116 p53 Agonism Beta-lactamase Assay, Ratio, Phase 3 (AID 2283596; active = hit-call score of the fitted dose curve at least 0.9, where 1 is the maximum)
# Outline: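 HCT116 p53-bla cells (4000/well) given compound in DMSO (217-fold dilution) after 5 h, incubated 16 h at 37C. CCF4-AM substrate 2 h at room temperature; 460/530 nm emission ratio, gain fitted against DMSO.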
# [16] = TOX21_p53_BLA_p4_viability: Viability Assessment in the Tox21 HCT-116 p53 Agonism Beta-lactamase Assay, Phase 4 (AID 2283597; active = hit-call score of the fitted dose curve at least 0.9, where 1 is the maximum;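 also: hits lower the luminescence signal meaning cytotoxicity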)
# Outline: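 Following a 16 h exposure at 37C, the treated HCT116 wells were first read for the FRET ratio. They were then lysed with CellTiter-Glo, and ATP luminescence was recorded after 30 min at room temperature.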
# [17] = read-out: Transforming Growth Factor (TGFB1), TGFB1 (gene 7040); test: LTEA_HepaRG_TGFB1: Life Technologies and Expression Analysis (LTEA) Assay for Transforming Growth Factor (TGFB1) Transporter using HepaRG (AID 2283533); details: mRNA level, 48 h; actives raise or lower the signal
# Outline: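 TGFB1 transcript measured by qRT-PCR with normalisation to three housekeeping genes (ACTB, GAPDH, POLR2A); human HepaRG line treated in duplicate for 48 hr with an 8-point series topping at 100 uM, 0.5% DMSO vehicle, bidirectionally fitted.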
# [18] = read-out: UDP glucuronosyltransferase (UGT1A6), UGT1A6 (gene 54578); test: LTEA_HepaRG_UGT1A6: Life Technologies and Expression Analysis (LTEA) Assay for UDP glucuronosyltransferase (UGT1A6) using HepaRG (AID 2283539); details: mRNA level, 48 h; actives raise or lower the signal
# Outline: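 Expression was quantified by TaqMan qRT-PCR on Fluidigm arrays with ACTB/GAPDH/POLR2A normalization and bidirectional fitting against 0.5% DMSO. HepaRG cells (~100,000/well) were treated in duplicate for 48 h at eight half-log concentrations up to 100 uM in serum-free induction medium.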
# [19] = TOX21_p53_BLA_p2_viability: Viability Assessment in the Tox21 HCT-116 p53 Agonism Beta-lactamase Assay, Phase 2 (AID 2283591; active = hit-call score of the fitted dose curve at least 0.9, where 1 is the maximum;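 also: compound exposure lasted 16 h at 37 °C; actives lower the ATP signal meaning cytotoxicity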)
# Outline: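 HCT116 p53-bla cells, 4000/well, dosed after 5 h plating (217-fold dilution of DMSO stocks) and incubated 16 h at 37C. Viability taken as cellular ATP by CellTiter-Glo luminescence after 30 min RT; signal loss marks cytotoxicity.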
# [20] = TOX21_p53_BLA_p3_viability: Viability Assessment in the Tox21 HCT-116 p53 Agonism Beta-lactamase Assay, Phase 3 (AID 2283593; active = hit-call score of the fitted dose curve at least 0.9, where 1 is the maximum;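 also: cells exposed to compound for 16 h before reading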)
# Outline: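 HCT116 cells, 4000/well, dosed 5 h after plating by pin transfer (217-fold dilution from DMSO stock) and incubated 16 h at 37C, 5% CO2. Viability read as ATP luminescence with CellTiter-Glo after 30 min at room temperature.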
# Signal transducer and activator of transcription 3 (Homo sapiens), sequence (P40763 whole entry, looked up): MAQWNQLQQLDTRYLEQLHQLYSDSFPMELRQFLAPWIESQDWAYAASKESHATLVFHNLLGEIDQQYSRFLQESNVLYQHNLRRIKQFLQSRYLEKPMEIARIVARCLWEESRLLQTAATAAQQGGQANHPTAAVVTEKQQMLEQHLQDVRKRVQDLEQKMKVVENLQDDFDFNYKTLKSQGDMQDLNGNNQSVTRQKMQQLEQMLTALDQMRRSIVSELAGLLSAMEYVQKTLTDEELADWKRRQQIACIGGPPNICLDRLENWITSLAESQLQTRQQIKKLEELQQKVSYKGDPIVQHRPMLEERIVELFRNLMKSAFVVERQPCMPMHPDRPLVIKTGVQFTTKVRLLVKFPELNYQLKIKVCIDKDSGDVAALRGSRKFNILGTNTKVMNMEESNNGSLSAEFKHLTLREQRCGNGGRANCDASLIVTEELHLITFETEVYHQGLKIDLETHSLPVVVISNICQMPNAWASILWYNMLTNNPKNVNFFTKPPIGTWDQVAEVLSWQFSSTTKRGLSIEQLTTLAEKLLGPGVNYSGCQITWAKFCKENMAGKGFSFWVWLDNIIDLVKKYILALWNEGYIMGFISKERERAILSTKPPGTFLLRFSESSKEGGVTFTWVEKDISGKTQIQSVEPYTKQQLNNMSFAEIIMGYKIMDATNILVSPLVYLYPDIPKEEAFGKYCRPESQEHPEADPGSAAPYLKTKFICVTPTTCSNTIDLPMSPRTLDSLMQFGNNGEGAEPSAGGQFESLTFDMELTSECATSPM
structure (smiles),measurement,setting,value
Cc1ccc2ncccc2c1,outcome,[1],inactive
same,outcome,[2],inactive
same,outcome,[3],inactive
same,outcome,[4],inactive
same,outcome,[5],inactive
same,outcome,[6],inactive
same,outcome,[7],inactive
same,outcome,[8],inactive
same,outcome,[9],inactive
same,outcome,[10],inactive
same,outcome,[11],inactive
same,outcome,[12],inactive
same,outcome,[13],inactive
same,outcome,[14],inactive
same,outcome,[15],inactive
same,outcome,[16],inactive
COCCOC[C@H](CC1(C(=O)NC2CCC(C(=O)O)CC2)CCCC1)C(=O)Oc1ccc2c(c1)CCC2 (stereo not given in full),outcome,[1],inactive
same,outcome,[2],inactive
same,outcome,[3],inactive
same,outcome,[5],inactive
same,outcome,[17],inactive
same,outcome,[6],inactive
same,outcome,[7],inactive
same,outcome,[8],inactive
same,outcome,[9],inactive
same,outcome,[10],inactive
same,outcome,[18],inactive
same,outcome,[11],inactive
same,outcome,[12],inactive
same,outcome,[19],inactive
same,outcome,[20],inactive
same,outcome,[15],inactive
same,outcome,[16],inactive
CN[C@H]1CC[C@@H](c2ccc(Cl)c(Cl)c2)c2ccc(S(N)(=O)=O)cc21,outcome,[1],inactive
same,AC50,[2],50 µM (active)
same,outcome,[3],inactive
same,outcome,[5],inactive
same,outcome,[17],inactive
same,outcome,[6],inactive
same,outcome,[7],inactive
same,outcome,[8],inactive
same,AC50,[9],87.6 µM (active)
same,AC50,[10],37 µM (active)
same,AC50,[18],74.2 µM (active)
same,outcome,[11],inactive
same,AC50,[12],36.9 µM (active)
same,AC50,[19],78.4 µM (active)
same,AC50,[15],86.1 µM (active)
same,AC50,[16],61.9 µM (active)
CCCCCCCCCCC,outcome,[1],inactive
same,outcome,[2],inactive
same,outcome,[3],inactive
same,outcome,[4],inactive
same,outcome,[5],inactive
same,outcome,[6],inactive
same,outcome,[7],inactive
same,outcome,[8],inactive
same,outcome,[9],inactive
same,outcome,[10],inactive
same,outcome,[18],inactive
same,outcome,[11],inactive
same,outcome,[12],inactive
same,outcome,[13],inactive
same,outcome,[19],inactive
same,outcome,[14],inactive
same,outcome,[15],inactive
Cc1cccc(C)c1O,outcome,[1],inactive
same,outcome,[2],inactive
same,outcome,[3],inactive
same,outcome,[5],inactive
same,outcome,[17],inactive
same,outcome,[6],inactive
same,outcome,[7],inactive
same,outcome,[8],inactive
same,outcome,[9],inactive
same,outcome,[10],inactive
same,outcome,[18],inactive
same,outcome,[11],inactive
same,outcome,[12],inactive
same,outcome,[13],inactive
same,outcome,[19],inactive
same,outcome,[14],inactive
same,outcome,[15],inactive
same,outcome,[16],inactive
O=c1[nH]cc(F)c(=O)[nH]1,outcome,[2],inactive
same,outcome,[3],inactive
same,outcome,[4],inactive
same,outcome,[5],inactive
same,outcome,[17],inactive
same,outcome,[6],inactive
same,outcome,[7],inactive
same,AC50,[8],51 µM (active)
same,outcome,[10],inactive
same,outcome,[11],inactive
same,outcome,[12],inactive
same,outcome,[13],inactive
same,AC50,[19],1.34 µM (active) and 1.39 µM (active)
same,outcome,[19],inactive
same,AC50,[15],2.99 µM (active) and 2.3 µM (active) and 5.29 µM (active)
same,AC50,[16],15.7 µM (active) and 9.55 µM (active)
same,outcome,[16],inactive
Cc1oc(-c2ccccc2)nc1CCOc1cccc2c1ccn2CCC(=O)O,outcome,[1],inactive
same,outcome,[2],inactive
same,AC50,[3],82.4 µM (active)
same,AC50,[5],50 µM (active)
same,outcome,[6],inactive
same,outcome,[7],inactive
same,AC50,[8],79.1 µM (active)
same,AC50,[10],90.9 µM (active)
same,AC50,[18],79.8 µM (active)
same,outcome,[11],inactive
same,AC50,[12],81.4 µM (active)
same,outcome,[19],inactive
same,outcome,[15],inactive
same,outcome,[16],inactive
